In the library only some 3.1% were active in any assay of this set; here they are far more common.
ATG4B inhibitor – blocks human ATG4B protease cleavage of LC3 substrate. inhibition, % at 8.33 µM. Q9Y4P1. ATG4B cleavage of LC3-PLA2, NBD-HPC fluorescence, 1 h. 340,000 compounds, 0.51% hits. AID 504462; in the data active = inhibition above about 40%
NadD block – NadD (S. aureus) enzyme inhibition; purified NadD enzyme, colorimetric absorbance read-out; inhibition, % at 20 µM; 360,000 compounds, 0.78% hits; AID 602399; in the data active = inhibition above about 26%
Calb FLC – C. albicans growth modulation with fluconazole; 300,000 compounds, 0.57% hits; C. albicans CaCi-2 (fluconazole-resistant clinical isolate) + fluconazole, Alamar Blue growth, 48 h; growth inhibition, % (test concentration not listed);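 active = growth inhibition above about 58% in most replicates, limit read from the data, passing the limit was not always enough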;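 note: all wells also contain fluconazole at 8 µg/ml as a sub-toxic cotreatment; 0% = median of DMSO wells and 100% = median of geldanamycin control wells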
Mot1-301 SUMO – blocks SUMOylation pathway, rescuing yeast Mot1-301 growth. S. cerevisiae Mot1-301 growth rescue, ATP luminescence, 38.5C; percent above DMSO median, 100 means doubled. growth rescue, % at 18.8 µM. 320,000 compounds, 1% hits. AID 2716;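 active = every valid replicate shows activation above 250% relative to neutral control wells; inactive = the rest, any valid replicate at or below 250%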;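 note: OY570 slx delta 5 strain wells were the positive control but not used for scaling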
FAS TE block – blocks the thioesterase domain of human fatty acid synthase; 360,000 compounds, 0.67% hits; recombinant FAS-TE, OMFH fluorogenic substrate, fluorescence endpoint; P49327; inhibition, % at 15 µM;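 active = compounds whose normalised, plate-corrected inhibition of enzyme fluorescence in the single-dose primary screen is 50% or more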;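 note: 0% = DMSO with enzyme and 100% = substrate without enzyme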
* marks the source's active call; other numbers are inactive results; x = not tested or not shown.

SMILES	ATG4B inhibitor	NadD block	Calb FLC	Mot1-301 SUMO	FAS TE block
O=C(O)c1ccc(Cl)c2c1C1C=CCC1C(c1ccccn1)N2 (configuration not stated)	x	x	2	-15	x
COc1ccccc1C(=O)OCC(=O)Nc1cccc(S(=O)(=O)N2CCCC2)c1	-12	-8	x	x	3
O=C(N/N=C/c1ccc(O)cc1O)c1ccc(CN2C(=O)c3cccc4cccc2c34)cc1	7	44*	108*	3	12
Cc1cc(/C=N/NC(=O)c2ccncc2)c(C)n1-c1ccccc1	4	4	-3	-3	-8
CCn1c(SCC(=O)N(C)c2ccccc2)nc2c([nH]c3ccccc32)c1=O	7	-1	1	9	-2
Cc1cc(C(=O)N/N=C/c2ccc(O)c(O)c2O)c(C)n1-c1ccccc1	-1	33*	6	x	-22
COc1ccc(C2C(C#N)=C(N)Oc3c2ccc2cccnc32)cc1OC (configuration not stated)	-10	4	93*	-8	8
CCN(CC)c1ccc(/C=N/NC(=O)c2cccc(S(=O)(=O)N3CCOCC3)c2)c(O)c1	-11	22	102*	-8	17
O=C(COc1ccc([N+](=O)[O-])cc1)NNC(=S)NC(=O)c1ccc(Br)cc1	-2	9	95*	-15	23
CCN1CCN(C(=S)NC(=O)/C=C/c2cccs2)CC1	1	-1	27	676*	-6
Cc1cccc(C)c1NC(=O)C(C)N1CCCCC1 (configuration not stated)	1	-2	1	-6	-4
Cc1ccc(-c2nn(-c3ccccc3)cc2/C=N/NC(=O)c2ccc(Br)o2)cc1	-9	4	-4	24	1
Cc1ccc(/C=N/Nc2nncc(-c3ccccc3)n2)o1	1	-2	-3	5	-3
Clc1ccc(C2Nc3cccc4cccc(c34)N2)c(Cl)c1	19	8	x	x	40
Oc1ccc(Cl)cc1C=NCCc1ccccc1	43*	0	22	-1	-8
O=[N+]([O-])c1ccc(O)c(/C=N/NC(=S)Nc2ccc(Cl)cc2Cl)c1	0	4	101*	-22	42
COC(=O)c1c(C)n(-c2ccccc2)c2ccc(O)cc12	6	-4	92*	15	4
Cc1ccc(S(=O)(=O)N(C)c2ccc(OCC(=O)Nc3nnc(C4CC4)s3)cc2)cc1	-3	-6	63*	x	8
O=C(CNC(=O)Cc1ccccc1)NCC(=O)OCC(=O)c1cccc2ccccc12	-13	-7	13	4	-5
O=[N+]([O-])c1cccc(N=Nc2ccc(O)cc2O)c1	0	-4	x	x	-4
O=C(CSc1nc2nn(-c3ccccc3)c(=O)c-2c2n1CCCCC2)c1ccc(O)c(O)c1	-16	57*	x	6	20
O=C1CCCN1CCCN=c1c([N+](=O)[O-])nn(-c2ccc(Cl)cc2)n1O	-8	-4	85*	x	-3
C#CCOCCOCCOCCNc1nc(N2CCN(C(=O)[C@H](Cc3cc4ccccc4[nH]3)n3cc([C@@H](N)CC(C)C)nn3)CC2)nc(N2CCN(C(=O)[C@H](Cc3cc4ccccc4[nH]3)n3cc([C@@H](N)CC(C)C)nn3)CC2)n1	-19	70*	22	-11	-20
COc1cccc(C(=O)Nc2nnc(-c3ccc(Cl)cc3)o2)c1	-8	9	-2	35	4
O=[N+]([O-])c1cnc(Nc2ccccc2)nc1Nc1ccccc1	4	5	8	-13	-1
SMILES	ATG4B inhibitor	NadD block	Calb FLC	Mot1-301 SUMO	FAS TE block
O=C(/C=C/c1ccccc1)NC(=S)Nc1ccc(N2CCOCC2)c(Cl)c1	0	4	111*	-11	-3
COc1cccc(/C=N/n2c(N)c(S(=O)(=O)c3cccs3)c3nc4ccccc4nc32)c1OC	1	7	-1	9	-6
COC(=O)C(c1ccccc1)C(C(=O)OC)c1ccccc1 (configuration not stated)	-1	0	1	-16	-4
Cc1ccc(S(=O)(=O)c2nnn3c2nc(NC2CCN(Cc4ccccc4)CC2)c2ccccc23)cc1C	-2	38*	5	12	86*
CC(C)C[C@H]1CN(CCCC[C@H]2CNC(=O)C(=O)N2CCc2ccccc2)C(=O)C(=O)N1CCC1CCCCC1	x	18	x	x	5
Oc1c(CN2CCN(c3ccccn3)CC2)cc(Cl)c2cccnc12	17	-1	8	105	12
Cc1ccc(NC(=O)C2C3CCC(O3)C2C(=O)O)cc1Cl (configuration not stated)	-7	2	0	355*	-6
Cc1ncc(CO)c(/C=N/NC(=S)Nc2ccc(Cl)c(Cl)c2)c1O	-1	4	110*	-20	12

Screening results deposited in PubChem BioAssay by several laboratories.
